Laboratory results published in the supplement of paper PMC11001985.

What follows are targets tested with C#CCNC(=O)CCSSCCC(=O)NCCc1ccc(C=O)c(C=O)c1 (assay: lysine labeling ratio R10:1 (500 µM / 50 µM probe), SILAC-ABPP in living cells; higher = lower intrinsic lysine reactivity toward the probe, active = 2 or less). Settings: HeLa; probe concentrations 500 vs 50 µM.
Summary of the method: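 Measurements came from LC-MS/MS on a TIMS-TOF Pro of mixed SILAC light and heavy HeLa lysates after click to biotin-azide, trypsin digestion, neutravidin capture, DTT release and alkylation. Before lysis, the living cells sat in PBS at room temperature with 50 µM or 500 µM of an alkyne-tagged, disulfide-linked lysine probe, and labels were swapped forward and reverse. R per lysine is the median across both swap directions of the filtered median high-probe/low-probe MS1 peptide ratio. The cap is 20.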

Chain of UniProt Q01082 (Q01082 whole entry): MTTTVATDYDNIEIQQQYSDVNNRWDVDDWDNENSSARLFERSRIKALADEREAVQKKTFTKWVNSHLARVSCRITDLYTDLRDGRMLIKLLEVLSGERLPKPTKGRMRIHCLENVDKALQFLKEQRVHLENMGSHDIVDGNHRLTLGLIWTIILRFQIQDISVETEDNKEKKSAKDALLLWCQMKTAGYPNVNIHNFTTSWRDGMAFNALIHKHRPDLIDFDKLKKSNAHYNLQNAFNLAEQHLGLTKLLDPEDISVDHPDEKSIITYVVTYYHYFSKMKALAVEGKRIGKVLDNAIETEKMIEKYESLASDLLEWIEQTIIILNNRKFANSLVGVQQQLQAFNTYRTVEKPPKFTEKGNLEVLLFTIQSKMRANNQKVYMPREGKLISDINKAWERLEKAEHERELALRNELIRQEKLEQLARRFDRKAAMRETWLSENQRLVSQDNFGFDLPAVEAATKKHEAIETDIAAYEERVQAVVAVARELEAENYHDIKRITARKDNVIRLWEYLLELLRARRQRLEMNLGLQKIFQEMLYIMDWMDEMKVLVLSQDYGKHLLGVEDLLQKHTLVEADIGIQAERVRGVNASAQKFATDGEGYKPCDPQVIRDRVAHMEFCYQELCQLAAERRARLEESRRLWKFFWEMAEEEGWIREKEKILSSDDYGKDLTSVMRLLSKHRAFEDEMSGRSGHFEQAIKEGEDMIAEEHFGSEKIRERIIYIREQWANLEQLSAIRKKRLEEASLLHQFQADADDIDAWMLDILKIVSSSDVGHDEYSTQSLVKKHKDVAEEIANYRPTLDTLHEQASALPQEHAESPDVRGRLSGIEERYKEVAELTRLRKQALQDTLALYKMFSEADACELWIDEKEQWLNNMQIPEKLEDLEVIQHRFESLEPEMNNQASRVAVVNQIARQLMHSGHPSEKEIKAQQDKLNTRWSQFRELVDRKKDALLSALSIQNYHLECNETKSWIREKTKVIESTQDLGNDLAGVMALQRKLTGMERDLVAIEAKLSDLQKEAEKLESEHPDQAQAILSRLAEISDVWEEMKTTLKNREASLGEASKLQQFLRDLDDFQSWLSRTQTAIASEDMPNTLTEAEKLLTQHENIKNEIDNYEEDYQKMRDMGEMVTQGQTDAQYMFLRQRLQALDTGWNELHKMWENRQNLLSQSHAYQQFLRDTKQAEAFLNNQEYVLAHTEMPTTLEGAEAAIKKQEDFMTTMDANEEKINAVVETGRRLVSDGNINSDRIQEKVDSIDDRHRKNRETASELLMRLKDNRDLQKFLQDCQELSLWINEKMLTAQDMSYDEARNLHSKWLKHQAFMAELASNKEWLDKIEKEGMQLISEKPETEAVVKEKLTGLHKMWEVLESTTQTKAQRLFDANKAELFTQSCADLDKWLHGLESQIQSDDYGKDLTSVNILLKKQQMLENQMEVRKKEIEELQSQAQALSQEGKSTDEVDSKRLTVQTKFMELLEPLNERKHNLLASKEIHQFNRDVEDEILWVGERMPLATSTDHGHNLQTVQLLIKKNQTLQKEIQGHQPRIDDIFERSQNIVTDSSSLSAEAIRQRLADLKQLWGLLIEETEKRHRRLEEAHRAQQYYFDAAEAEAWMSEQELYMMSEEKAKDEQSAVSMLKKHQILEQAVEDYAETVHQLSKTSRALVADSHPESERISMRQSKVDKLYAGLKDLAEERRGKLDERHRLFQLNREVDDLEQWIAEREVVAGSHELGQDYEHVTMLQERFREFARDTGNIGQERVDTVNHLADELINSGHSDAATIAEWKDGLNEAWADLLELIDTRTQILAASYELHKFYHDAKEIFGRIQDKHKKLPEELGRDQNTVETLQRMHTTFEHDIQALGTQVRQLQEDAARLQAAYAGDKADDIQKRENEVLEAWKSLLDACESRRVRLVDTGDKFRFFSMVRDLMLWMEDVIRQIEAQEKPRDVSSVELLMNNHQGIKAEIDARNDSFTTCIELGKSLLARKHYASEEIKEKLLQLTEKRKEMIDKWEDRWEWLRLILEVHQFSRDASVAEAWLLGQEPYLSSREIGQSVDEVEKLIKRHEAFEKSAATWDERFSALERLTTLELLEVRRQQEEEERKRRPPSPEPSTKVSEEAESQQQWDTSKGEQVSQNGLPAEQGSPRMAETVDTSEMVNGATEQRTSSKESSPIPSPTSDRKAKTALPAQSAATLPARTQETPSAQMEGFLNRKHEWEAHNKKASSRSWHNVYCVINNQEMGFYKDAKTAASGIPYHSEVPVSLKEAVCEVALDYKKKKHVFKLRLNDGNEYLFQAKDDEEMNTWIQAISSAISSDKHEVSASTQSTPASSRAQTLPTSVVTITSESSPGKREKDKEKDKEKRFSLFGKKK
Chain of UniProt P21333 (P21333 whole entry): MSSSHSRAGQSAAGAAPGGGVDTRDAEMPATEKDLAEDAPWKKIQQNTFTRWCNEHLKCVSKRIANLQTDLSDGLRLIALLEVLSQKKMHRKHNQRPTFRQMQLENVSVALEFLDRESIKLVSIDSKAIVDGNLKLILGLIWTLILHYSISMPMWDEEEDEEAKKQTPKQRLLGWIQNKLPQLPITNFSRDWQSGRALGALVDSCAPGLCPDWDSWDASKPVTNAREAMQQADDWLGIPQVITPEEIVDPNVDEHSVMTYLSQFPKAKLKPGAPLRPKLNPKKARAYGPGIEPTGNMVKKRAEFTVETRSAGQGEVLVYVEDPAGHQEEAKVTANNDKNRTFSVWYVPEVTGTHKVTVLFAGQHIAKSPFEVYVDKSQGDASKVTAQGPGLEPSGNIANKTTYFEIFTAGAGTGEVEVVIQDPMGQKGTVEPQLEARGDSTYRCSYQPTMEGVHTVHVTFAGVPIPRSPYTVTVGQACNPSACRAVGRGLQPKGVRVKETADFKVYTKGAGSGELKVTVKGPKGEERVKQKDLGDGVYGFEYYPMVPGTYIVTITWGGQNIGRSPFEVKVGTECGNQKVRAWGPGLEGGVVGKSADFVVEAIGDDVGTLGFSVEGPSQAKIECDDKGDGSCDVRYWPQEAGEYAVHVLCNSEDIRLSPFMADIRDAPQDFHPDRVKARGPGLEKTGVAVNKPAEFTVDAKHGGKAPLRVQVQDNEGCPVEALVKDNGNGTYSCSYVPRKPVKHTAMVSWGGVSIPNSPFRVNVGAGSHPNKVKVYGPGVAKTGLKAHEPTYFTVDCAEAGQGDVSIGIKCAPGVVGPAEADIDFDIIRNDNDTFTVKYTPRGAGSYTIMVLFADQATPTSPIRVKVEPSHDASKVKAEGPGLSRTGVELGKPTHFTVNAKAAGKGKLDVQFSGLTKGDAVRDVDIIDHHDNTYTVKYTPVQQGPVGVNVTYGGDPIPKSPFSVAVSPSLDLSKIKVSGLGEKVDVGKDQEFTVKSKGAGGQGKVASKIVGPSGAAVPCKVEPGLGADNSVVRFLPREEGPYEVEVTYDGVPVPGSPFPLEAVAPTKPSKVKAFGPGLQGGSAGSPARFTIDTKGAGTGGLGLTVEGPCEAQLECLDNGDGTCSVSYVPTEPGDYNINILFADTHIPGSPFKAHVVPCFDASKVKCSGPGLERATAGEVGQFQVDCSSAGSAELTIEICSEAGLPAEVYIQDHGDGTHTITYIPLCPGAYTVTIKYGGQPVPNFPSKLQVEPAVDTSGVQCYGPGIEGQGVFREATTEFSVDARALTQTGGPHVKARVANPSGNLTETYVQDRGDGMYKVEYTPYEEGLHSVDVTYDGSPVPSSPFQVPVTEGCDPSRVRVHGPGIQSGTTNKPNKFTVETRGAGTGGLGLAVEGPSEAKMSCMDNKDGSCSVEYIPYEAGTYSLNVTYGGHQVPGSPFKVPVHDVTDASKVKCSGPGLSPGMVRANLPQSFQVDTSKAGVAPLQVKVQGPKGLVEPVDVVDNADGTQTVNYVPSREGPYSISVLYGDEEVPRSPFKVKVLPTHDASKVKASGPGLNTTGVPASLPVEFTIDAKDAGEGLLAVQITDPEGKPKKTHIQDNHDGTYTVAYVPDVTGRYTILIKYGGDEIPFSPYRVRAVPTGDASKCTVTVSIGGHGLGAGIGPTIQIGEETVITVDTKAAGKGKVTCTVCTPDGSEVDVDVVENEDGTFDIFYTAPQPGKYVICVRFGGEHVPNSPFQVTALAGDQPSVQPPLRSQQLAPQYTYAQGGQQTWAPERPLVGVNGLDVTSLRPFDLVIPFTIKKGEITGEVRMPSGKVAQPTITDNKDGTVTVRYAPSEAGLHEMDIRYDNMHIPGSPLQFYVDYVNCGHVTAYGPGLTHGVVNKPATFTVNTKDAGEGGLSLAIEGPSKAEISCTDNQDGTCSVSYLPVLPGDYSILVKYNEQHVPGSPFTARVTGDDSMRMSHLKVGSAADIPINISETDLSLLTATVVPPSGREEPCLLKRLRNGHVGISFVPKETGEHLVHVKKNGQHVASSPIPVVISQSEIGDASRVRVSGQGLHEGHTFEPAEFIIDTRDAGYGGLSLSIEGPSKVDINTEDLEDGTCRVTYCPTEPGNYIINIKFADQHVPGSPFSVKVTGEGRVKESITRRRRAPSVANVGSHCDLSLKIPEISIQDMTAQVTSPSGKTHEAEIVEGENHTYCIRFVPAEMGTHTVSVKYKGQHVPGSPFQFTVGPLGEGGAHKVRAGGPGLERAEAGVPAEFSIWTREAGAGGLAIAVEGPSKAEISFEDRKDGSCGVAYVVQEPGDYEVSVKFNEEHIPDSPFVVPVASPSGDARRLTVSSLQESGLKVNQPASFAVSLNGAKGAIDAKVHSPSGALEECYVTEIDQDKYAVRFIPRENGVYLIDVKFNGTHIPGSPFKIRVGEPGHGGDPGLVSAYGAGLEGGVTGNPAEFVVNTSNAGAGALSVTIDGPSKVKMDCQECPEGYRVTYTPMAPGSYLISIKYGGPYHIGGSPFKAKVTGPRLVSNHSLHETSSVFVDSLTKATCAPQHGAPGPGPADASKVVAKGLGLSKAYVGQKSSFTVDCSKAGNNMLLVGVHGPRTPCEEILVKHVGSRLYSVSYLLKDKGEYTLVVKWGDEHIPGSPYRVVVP
Chain of UniProt P61604 (P61604 whole entry): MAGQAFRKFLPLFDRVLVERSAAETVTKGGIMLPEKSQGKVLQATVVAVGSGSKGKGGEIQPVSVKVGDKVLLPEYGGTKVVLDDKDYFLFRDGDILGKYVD

Lysine labeling ratio R10:1, active:
RPL5 (lysine site: K283) (UniProt P46777) 1.68
MSN (lysine site: K316) (UniProt P26038) 1.47
SPTBN1 (lysine site: K1459) (UniProt Q01082) 0.588
UniProt P61978 (lysine site: K198) 1.88
UniProt Q8WXI7 (lysine site: K12412) 1.99
UniProt P61026 (lysine site: K136) 1.9
FN1 (lysine site: K1050) (UniProt P02751) 1.47
SDC2 (lysine site: K111) (UniProt P34741) 1.38
UniProt Q86UP0 (lysine site: K324) 1.82
FLOT1 (lysine site: K184) (UniProt O75955) 1.83
FKBP4 (lysine site: K181) (UniProt Q02790) 1.43
FLNA (lysine site: K1164) (UniProt P21333) 1.16
DBN1 (lysine site: K248) (UniProt Q16643) 0.855
SPTBN1 (lysine site: K1684) (UniProt Q01082) 1.83
NPTN (lysine site: K260) (UniProt Q9Y639) 1
UniProt Q15286 (lysine site: K121) 0.72
BCAP31 (lysine site: K204) (UniProt P51572) 1.82
MYH9 (lysine site: K613) (UniProt P35579) 1.78
PPT1 (lysine site: K191) (UniProt P50897) 1.31

Lysine labeling ratio R10:1, inactive:
LDHB (lysine site: K156) (UniProt P07195) 6.77
CALD1 (lysine site: K119) (UniProt Q05682) 2.67
FLNA (lysine site: K1372) (UniProt P21333) 2.93
DSC2 (lysine site: K270) (UniProt Q02487) 2.49
SLC25A5 (lysine site: K147) (UniProt P05141) 4.57
HSPE1 (lysine site: K99) (UniProt P61604) 4.89
ORMDL3 (lysine site: K79) (UniProt Q8N138) 5.16
GALNT2 (lysine site: K363) (UniProt Q10471) 3.95
TPI1 (lysine site: K188) (UniProt P60174) 4.28
UniProt Q86V81 (lysine site: K235) 2.42
FLNB (lysine site: K409) (UniProt O75369) 2.05
EPHA5 (lysine site: K194) (UniProt P54756) 2.4
VAMP8 (lysine site: K64) (UniProt Q9BV40) 2.52
PPIB (lysine site: K116) (UniProt P23284) 6.61
RPL10A (lysine site: K196) (UniProt P62906) 2.81
UniProt P46781 (lysine site: K180) 2.7
UniProt P61981 (lysine site: K142) 3.71
ITGA6 (lysine site: K569) (UniProt P23229) 2.54
UniProt P25705 (lysine site: K230) 2.24
SPTBN1 (lysine site: K1939) (UniProt Q01082) 3.41
EEF2 (lysine site: K572) (UniProt P13639) 2.79
